# The panel holds about 83,000 compounds, 20% with a hit somewhere; the sample as a whole holds those more often.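 Method: cells in 96-well plates; compound added at one concentration; 48 h incubation; percent growth measured; values under 10 scored active.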 Values without a mark were called inactive. The source made the active and inactive calls.
# Assays:
# Assay in all cases: NCI-60 one-dose screen, 48 h (100 = growth as untreated, 0 = no growth, -100 = all killed)
# Details in all cases: 10 µM unless noted
# T-47D breast = tested on: T-47D breast
# BT-549 breast = tested on: BT-549 breast
# MDA-MB-435 melanoma = tested on: MDA-MB-435 melanoma
# SW-620 colon = tested on: SW-620 colon
# MCF7 breast = tested on: MCF7 breast
# HCT-116 colon = tested on: HCT-116 colon
# HCC-2998 colon = tested on: HCC-2998 colon
# KM12 colon = tested on: KM12 colon
SMILES,growth (T-47D breast),growth (BT-549 breast),growth (MDA-MB-435 melanoma),growth (SW-620 colon),growth (MCF7 breast),growth (HCT-116 colon),growth (HCC-2998 colon),growth (KM12 colon)
COc1ccccc1N1CCN(C2=C(Cl)C(=O)c3ncccc3C2=O)CC1,19.3%,119%,57.7%,43.8%,36.9%,27.1%,108%,90.7%
Clc1cccc(/C=N/Nc2nc(N/N=C/c3cccc(Cl)c3)nc(N3CCCCC3)n2)c1,76%,94.9%,90.4%,103%,83.1%,97.2%,108%,91.1%
C/C(=C(/C)C1CC1CCNC1CCC(NC(=O)OC(C)(C)C)CC1)c1ccccc1 (stereo not given),45.5%,85.5%,52.8%,60.7%,15.5%,33.6%,-55.6% (active),73.7%
Cn1cc(C2=C(c3coc4cc(Br)ccc34)C(=O)NC2=O)c2ccccc21,70%,82.6%,8.23% (active),42.1%,51.2%,57.4%,104%,80.5%
CC(=C(c1ccc(OCCN2CCCC2)cc1)c1ccc(OCCN2CCCC2)cc1)c1ccc(Cl)cc1,-64.7% (active),55.8%,-89.7% (active),-73.3% (active),-75% (active),-93.6% (active),-57.1% (active),-22.9% (active)
CCOP(=O)(OCC)OC[C@]12CCC(C)(C)C[C@H]1C1=CC[C@@H]3[C@@]4(C)CC[C@H](OP(=O)(OCC)OCC)C(C)(C)[C@@H]4CC[C@@]3(C)[C@]1(C)CC2,26.2%,54.1%,62.1%,68.4%,28.1%,18.5%,73.1%,63.9%
CC(C)[C@H]1c2[nH]c3ccccc3c2C[C@H]2C(=O)N(CCCCCCC(=O)NO)CC(=O)N12,62.4%,101%,74.9%,82.3%,59.5%,59.2%,102%,88.8%
O=C(/C=C/c1ccc(F)cc1)Nc1cccc2cccnc12,32.8%,115%,107%,101%,6.92% (active),95.9%,88%,95%
Nc1nc(=O)n([C@H]2C[C@H](O)[C@@H](CO)O2)cc1C=O,113%,116%,110%,107%,96.1%,91.3%,87.7%,103%
COc1ccc(/C=N/NC(=O)c2c(N)nn(C)c2Nc2ccccc2)cc1Oc1ccccc1,78.1%,94.1%,101%,100%,75.3%,79.8%,101%,92.7%
CN1CCN(Cc2ccc(NC(=O)c3cncc(C#Cc4cnc(N)nc4)c3)cc2C(F)(F)F)CC1,19%,38.5%,12.9%,10.4%,27.6%,3.4% (active),42.5%,9.4% (active)
Cc1c(C(=O)/C=C/c2ccc(Cl)cc2)nnn1-c1ccc2oc(=O)ccc2c1,85.5%,109%,99.7%,97.7%,42.2%,88.5%,104%,99.8%
CCOC(=O)c1c(NCC(=O)Nc2cccc([N+](=O)[O-])c2)sc(C(C)=O)c1C,34.6%,-40.7% (active),-26% (active),3.65% (active),-9.04% (active),-14.3% (active),-62.3% (active),-7.12% (active)
CCn1c2ccc(/C=N/N(C)S(=O)(=O)CCN(C)C)cc2c2cc(/C=N/N(C)S(=O)(=O)CCN(C)C)ccc21,88.6%,72.4%,62%,30.6%,22.1%,14.3%,63.4%,81.4%
C/C(=C(\c1ccc(O)cc1)c1ccc(OCCN2CCCCCC2)cc1)c1ccc(Cl)cc1,-71.9% (active),-71.8% (active),-73.9% (active),-2.89% (active),-81.1% (active),-31.7% (active),-88.2% (active),-96.1% (active)
O=C(/C=C/c1cccc(Br)c1)c1cccc(OCCCCOc2cccc(C(=O)/C=C/c3cccc(Br)c3)c2)c1,104%,117%,105%,98.3%,89.5%,87%,118%,98.7%
Cc1ccc([C@H]2c3[nH]c4ccccc4c3C[C@H]3C(=O)N(CCCCCCC(=O)NO)CC(=O)N23)s1,37.3%,90.9%,45.2%,51.9%,32.8%,23.7%,82.4%,74.3%
CCN(CC)CCOc1ccc(C(=C(C)c2ccc(OC)cc2)c2ccc(OCCN(CC)CC)cc2)cc1,-45.7% (active),47.9%,-71.5% (active),-35.7% (active),-64.5% (active),0.525% (active),3.44% (active),14.7%
CCN(CC)c1ccc(/C=N/NC(=O)c2ccc(NS(C)(=O)=O)cc2)cc1,27.4%,28.4%,37.3%,40.5%,9.25% (active),21.3%,45.7%,18.1%
C[C@H]1OCC2(CCN(c3cnc(C(=O)Nc4cc(F)cc5cccnc45)cn3)CC2)[C@H]1N,35.3%,91.5%,79.7%,4.8% (active),1.15% (active),13.9%,78.3%,82.5%
COc1cc(C(=O)c2cc(C(C)=O)c3cccc(C)n23)cc(OC)c1OC,20.3%,25.8%,-30.1% (active),26%,20.3%,16.6%,61.1%,29.8%
O=C1Nc2ccccc2/C1=N\c1nnc(-c2ccccc2)o1,77.9%,105%,102%,95.3%,66.3%,103%,111%,96.7%
O=C(CCCCCCN1CC(=O)N2[C@@H](c3ccc(Cl)s3)c3[nH]c4ccccc4c3C[C@H]2C1=O)NO,27.5%,85.7%,23.9%,33.2%,14.7%,13%,37.6%,71.9%
NS(=O)(=O)c1ccc(Nc2nc(N/N=C/c3ccc4c(c3)OCO4)nc(Nc3ccccc3)n2)cc1,54.7%,76.7%,59.2%,49.8%,18.7%,36.7%,23.2%,70.4%
CC1(C)CC[C@]2(C(=O)NCCCCCCN(CCCN)CCCN)CC[C@]3(C)C(=CC[C@@H]4[C@@]5(C)CC[C@H](O)C(C)(C)[C@@H]5CC[C@]43C)[C@@H]2C1,98.6%,102%,105%,107%,93.4%,99.2%,103%,102%
C#Cc1nc(/C=C/C(=O)NO)cs1,67.9%,101%,61.1%,45.8%,62.6%,23.8%,111%,56.3%
O=c1c2cc(-c3ccc(F)cc3F)ccc2n(Nc2ccccc2)c(=O)n1-c1cccc(C(F)(F)F)c1,8.44% (active),3.91% (active),5.62% (active),16%,4.02% (active),7.14% (active),14.7%,11.4%
CCCCc1nc2c(N)nc3ccccc3c2n1Cc1cccc(CN)c1,74%,28.1%,4.8% (active),52.6%,24.8%,23%,59.7%,49.9%
O=C(N/N=C/c1cc2ccccc2nc1Cl)c1cc(-c2nc3ccccc3[nH]2)nc2ccccc12,67.5%,85.9%,101%,101%,89.7%,98.8%,104%,97.2%
CC(=O)OC[C@]12CC[C@@H](C(=O)/C=C/c3cccnc3)[C@@H]1[C@H]1CC[C@@H]3[C@@]4(C)CC[C@H](OC(C)=O)C(C)(C)[C@@H]4CC[C@@]3(C)[C@]1(C)CC2,-16.7% (active),-12.6% (active),-1.17% (active),7.96% (active),-26.8% (active),-61.2% (active),-63.2% (active),18.5%
